SMILES strings stand for the structures. Values without a mark were called inactive. Inconclusive results are not listed. The source made the active and inactive calls. Unless noted, the call rests on the fitted dose curve; in most records, active means well fitted curve in the direction sought with a large enough effect in the repeat runs; inconclusive means weak or mixed curves; inactive means no such curve, though single readings can be large; an effect the other way counts as inactive or inconclusive.

Assay [1] in a line: qHTS RealTime-Glo MT Cell Viability Assay in HEK293 cells - 0 hour (AID 1224880). Further: top concentration of the series differs between compounds; nearly all actives have a fitted effect of over 45% in size. In a few lines: (§1)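 Nonlytic bioluminescent viability monitoring. HEK293 at 600 cells/well with reagent; 5 h settle; compound transfer by pintool; plates held at 37 C and read at set time points.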
On the technique in general: Quantitative high-throughput screening tests each substance at several concentrations.

Assay [2] can be described thus: A CellTox Green Cytotoxicity Assay to monitor cytotoxicity in HEK293 cells - 32 hour (AID 1224881). Further: nearly all actives have a fitted effect of over 40% in size. In a few lines: (§2)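 Cytotoxicity was tracked continuously in HEK293 cells by a DNA-binding dye excluded from viable cells. Compounds were transferred in DMSO 5 h after seeding; fluorescence was recorded at intervals up to 40 h.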
Assay [3] can be described thus: A CellTox Green Cytotoxicity Assay to monitor cytotoxicity in HepG2 cells - 0 hour (AID 1224882). Further: nearly all actives have a fitted effect of over 35% in size. In a few lines:
(§3)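 Real-time, homogeneous cytotoxicity readout: dead-cell DNA staining by CellTox Green in HepG2 monolayers, fluorescence measured at timed intervals up to 40 h of continuous compound exposure.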

A short description of assay [4]: A CellTox Green Cytotoxicity Assay to monitor cytotoxicity in HepG2 cells - 32 hour (AID 1224883). Further: nearly all actives have a fitted effect of over 50% in size. In a few lines:
as §3

Assay [5] in a line: A CellTox Green Cytotoxicity Assay to monitor cytotoxicity in HEK293 cells - 8 hour (AID 1224884). Further: nearly all actives have a fitted effect of over 35% in size. In a few lines: as §2
Assay [6] in a line: qHTS RealTime-Glo MT Cell Viability Assay in HepG2 cells - 16 hour (AID 1224885). Further: nearly all actives have a fitted effect of over 50% in size. In a few lines:
(§4)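 Viability was tracked continuously by NanoLuc luminescence from prosubstrate reduced by living HepG2 cells, at successive time points over 40 h of compound exposure. Cells with reagent were preincubated 5 h at 37 °C before compound addition.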

Assay [7] can be described thus: qHTS RealTime-Glo MT Cell Viability Assay in HEK293 cells - 24 hour (AID 1224886). Further: top concentration of the series differs between compounds; nearly all actives have a fitted effect of over 50% in size. In a few lines:
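Viability tracked continuously by luminescence as live cells reduce a prosubstrate for NanoLuc; HEK293 cells preincubated 5 h, compound-treated at 37 C, and read at 0, 8, 16, 24, 32 and 40 h.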

Assay [8] in a line: qHTS RealTime-Glo MT Cell Viability Assay in HEK293 cells - 8 hour (AID 1224887). Further: top concentration of the series differs between compounds; nearly all actives have a fitted effect of over 50% in size. In short, it runs like this:
as §1

A short description of assay [9]: A CellTox Green Cytotoxicity Assay to monitor cytotoxicity in HEK293 cells - 16 hour (AID 1224888). Further: nearly all actives have a fitted effect of over 35% in size. In a few lines: as §2
Assay [10] can be described thus: qHTS RealTime-Glo MT Cell Viability Assay in HepG2 cells - 0 hour (AID 1224889). Further: nearly all actives have a fitted effect of over 50% in size. In a few lines: as §4
Assay [11] is described as follows: A CellTox Green Cytotoxicity Assay to monitor cytotoxicity in HepG2 cells - 8 hour (AID 1224890). Further: nearly all actives have a fitted effect of over 45% in size. In short, it runs like this: as §3
The nature of assay [12]: qHTS assay to identify small molecule antagonists of the estrogen receptor alpha (ER-alpha) signaling pathway using the BG1 cell line in the presence of 0.1 nM 17-beta-estradiol - cell viability counter screen (AID 1259241). Further: nearly all actives have a fitted effect of over 40% in size. In short, it runs like this:
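The cell line endogenously expresses full-length ER-alpha and carries four EREs driving luciferase. Cells are cultured 5 days hormone-free, treated 22 hr with compounds and 0.1 nM estradiol, then viability is read by fluorescence.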

Assay [13] can be described thus: qHTS assay to identify small molecule antagonists of the androgen receptor (AR) signaling pathway using the MDA cell line in the presence of 0.5 nM R1881 - cell viability counter screen (AID 1259242). Further: nearly all actives have a fitted effect of over 45% in size. In a few lines: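 Cytotoxicity toward MDA-kb2 cells is measured by CellTiter-Fluor live-cell protease fluorescence after 16 hr compound exposure at 37C in the presence of 0.5 nM R1881 stimulator.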

In assay [14] the target is Androgen receptor (Homo sapiens) (UniProt P10275). Put plainly: qHTS assay to identify small molecule antagonists of the androgen receptor (AR) signaling pathway using the MDA cell line in the presence of 0.5 nM R1881 (AID 1259243). Further: nearly all actives have a fitted effect of over 50% in size. In a few lines: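 Steps: seed MDA-kb2 cells, incubate 5 hr at 37C; pin-transfer compounds in DMSO; add R1881 to 0.5 nM final; incubate 16 hr; add ONE-Glo, wait 30 min at room temperature; read luminescence.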
Androgen receptor (Homo sapiens), sequence (P10275 whole entry, looked up): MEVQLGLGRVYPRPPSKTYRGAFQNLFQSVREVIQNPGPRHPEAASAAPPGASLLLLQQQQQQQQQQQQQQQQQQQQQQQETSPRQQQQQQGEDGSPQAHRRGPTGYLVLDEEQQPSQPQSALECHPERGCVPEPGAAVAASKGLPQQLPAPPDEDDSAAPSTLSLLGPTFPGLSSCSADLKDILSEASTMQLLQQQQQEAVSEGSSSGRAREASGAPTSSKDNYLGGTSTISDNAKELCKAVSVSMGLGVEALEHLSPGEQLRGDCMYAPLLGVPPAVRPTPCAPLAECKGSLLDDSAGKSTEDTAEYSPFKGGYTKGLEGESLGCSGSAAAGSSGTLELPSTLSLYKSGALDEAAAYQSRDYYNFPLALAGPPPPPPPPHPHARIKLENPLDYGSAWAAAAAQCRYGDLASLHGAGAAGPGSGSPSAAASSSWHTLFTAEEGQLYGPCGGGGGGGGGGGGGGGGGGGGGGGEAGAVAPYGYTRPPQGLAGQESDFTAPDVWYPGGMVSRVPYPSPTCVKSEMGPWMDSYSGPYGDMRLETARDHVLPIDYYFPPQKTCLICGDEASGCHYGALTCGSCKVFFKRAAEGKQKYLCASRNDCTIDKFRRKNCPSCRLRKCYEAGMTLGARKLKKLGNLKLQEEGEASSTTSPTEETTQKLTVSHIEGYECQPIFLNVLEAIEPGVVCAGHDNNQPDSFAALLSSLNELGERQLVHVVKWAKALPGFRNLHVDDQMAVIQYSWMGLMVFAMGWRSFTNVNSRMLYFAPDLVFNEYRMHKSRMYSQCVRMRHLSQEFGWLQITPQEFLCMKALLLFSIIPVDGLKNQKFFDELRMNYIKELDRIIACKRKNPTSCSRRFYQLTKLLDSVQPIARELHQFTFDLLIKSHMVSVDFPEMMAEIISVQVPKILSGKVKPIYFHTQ

Assay [15] has as its target Estrogen receptor (Homo sapiens) (UniProt P03372). Put plainly: qHTS assay to identify small molecule antagonists of the estrogen receptor alpha (ER-alpha) signaling pathway using the BG1 cell line in the presence of 0.1 nM 17-beta-estradiol (AID 1259244). Further: nearly all actives have a fitted effect of over 50% in size. In short, it runs like this:
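After 5 days in hormone-depleted medium (charcoal-stripped serum, no phenol red), VM7Luc4E2 cells were seeded, incubated 24 h, then co-treated with compound and 0.1 nM (final) estradiol for 22 h before luminescence detection.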

A short description of assay [16]: qHTS assay to identify small molecule HDAC inhibitors (AID 1259364). Further: nearly all actives have a fitted effect of over 45% in size. Further: potency means the concentration at half of the fitted maximal effect. In short, it runs like this: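 Homogeneous cell-based luminescent assay of endogenous class I/II HDAC activity; HCT-116 cells, 2 h compound exposure, 30 min HDAC-Glo development at RT.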
A short description of assay [17]: qHTS assay to identify small molecule HDAC inhibitors - cell viability counter screen (AID 1259365). In short, it runs like this: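 Viability readout: CellTiter-Glo luminescence. Wild-type HCT-116 cells, 2hr compound treatment following overnight attachment at 37 C.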
Assay [18] can be described thus: qHTS assay to identify small molecule antagonists of the sonic hedgehog signaling (Shh) pathway - cell viability counter screen (AID 1259367). Further: nearly all actives have a fitted effect of over 55% in size. In short, it runs like this:
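After a 4 hr settling period, 3T3 Gli1-Luc cells were treated with DMSO-dissolved chemicals and conditioned medium, kept 24 hr at 37C in 5% CO2, and assayed for viability by CellTiter-Fluor fluorescence following 1 hr reagent incubation.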

Assay [19] is described as follows: qHTS assay to identify small molecule agonists of the sonic hedgehog signaling (Shh) pathway - cell viability counter screen (AID 1259366). Further: nearly all actives have a fitted effect of over 50% in size. In a few lines: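 Viability measured fluorometrically (CellTiter-Fluor, 1hr, 37C) in 3T3 Gli1-Luc reporter cells after 23hr compound exposure within a 24hr incubation at 37C/5% CO2.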
The nature of assay [20]: qHTS assay to identify small molecule phospholipidosis (PLD) inducers (AID 1259344; active means well fitted curve in the direction sought with a large enough effect; an effect the other way counts as inactive or inconclusive). In a few lines: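 HepG2 cells grown on collagen I take up LipidTOX Red while exposed to compound for 24 h; after fixation they are imaged at 20x and pit metrics are extracted.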

Estrogen receptor (Homo sapiens), sequence (P03372 whole entry, looked up): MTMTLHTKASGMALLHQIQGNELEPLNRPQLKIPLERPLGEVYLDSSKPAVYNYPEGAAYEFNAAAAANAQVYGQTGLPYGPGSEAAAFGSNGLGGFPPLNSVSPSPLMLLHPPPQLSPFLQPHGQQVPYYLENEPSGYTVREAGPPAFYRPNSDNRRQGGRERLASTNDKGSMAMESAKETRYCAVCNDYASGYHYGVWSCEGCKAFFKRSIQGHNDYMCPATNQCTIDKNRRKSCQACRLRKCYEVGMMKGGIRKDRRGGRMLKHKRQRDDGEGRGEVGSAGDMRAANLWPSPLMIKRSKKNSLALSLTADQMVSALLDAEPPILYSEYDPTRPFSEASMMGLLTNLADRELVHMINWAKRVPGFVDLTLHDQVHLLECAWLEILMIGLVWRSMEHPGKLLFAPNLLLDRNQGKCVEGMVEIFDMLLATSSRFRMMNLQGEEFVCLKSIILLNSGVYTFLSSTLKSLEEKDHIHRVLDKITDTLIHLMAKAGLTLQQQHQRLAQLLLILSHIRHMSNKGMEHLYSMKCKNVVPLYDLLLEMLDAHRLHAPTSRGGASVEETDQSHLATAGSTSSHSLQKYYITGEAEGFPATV

In the case of `O=S(=O)(Cl)c1c(Cl)cccc1Cl`, the Potency result in assay [1], in assay [2], in assay [3], in assay [4], in assay [5] and in [6] was “inactive” throughout. Also, the Potency entry in assay [7], in assay [8], in [9], in [10], in [11] and in [12] was “inactive” each time. Besides, the Potency entry in [13], in [14], in assay [15], in assay [16], in assay [17] and in assay [18] was “inactive” throughout.
On to `Nc1ccc(NC(=O)c2ccc(N)cc2)cc1`, for which the Potency result in [1], in [2], in assay [3], in assay [4], in [5] and in assay [6] was “inactive” each time. Besides, the Potency entry in [7], in [8], in [9], in assay [10], in [11] and in assay [12] was “inactive” each time. Also, the Potency entry in assay [13], in assay [14], in [15], in assay [17], in [19] and in assay [18] was “inactive” throughout. In addition, in [16], the Potency is 27.3 µM (active).
`[Cl][Nd]([Cl])[Cl]`: the Potency result in assay [1], in assay [2], in [3], in assay [4], in assay [5] and in assay [6] was “inactive” throughout. The Potency entry in assay [7], in assay [8], in assay [9], in assay [10], in assay [11] and in assay [12] was “inactive” each time. The Potency result in assay [13], in assay [15], in assay [16] and in assay [17] was “inactive” throughout.
Turning to `CC(C)COC(=O)COc1cc(Cl)c(Cl)cc1Cl`, the Potency result in assay [1], in [2], in assay [3], in [4], in [5] and in [6] was “inactive” throughout. Also, the Potency entry in assay [7], in [8], in assay [9], in [10], in [11] and in assay [12] was “inactive” each time. The Potency entry in assay [13], in assay [15], in assay [16], in [17] and in assay [19] was “inactive” in each case.
Consider `Cc1ccc(Nc2c(F)cccc2Cl)c(CC(=O)O)c1`, for which the Potency entry in assay [1], in [2], in assay [3], in assay [4], in [5] and in assay [6] was “inactive” each time. Moreover, the Potency entry in assay [7], in [8], in assay [9], in assay [10], in [11] and in [12] was “inactive” in each case. For the same compound, the Potency entry in [13], in assay [15], in [20], in assay [16], in assay [19] and in assay [18] was “inactive” each time.
In the case of `CCC(CO)(CO)CO`, the Potency result in assay [1], in [2], in assay [3], in assay [4], in [5] and in [6] was “inactive” each time. Also, the Potency entry in assay [7], in assay [8], in assay [9], in assay [10], in assay [11] and in assay [12] was “inactive” throughout. Moreover, the Potency entry in [13], in assay [14], in [15], in [16], in assay [17] and in assay [19] was “inactive” throughout. Further, in assay [18], the Potency result is “inactive”.
With `CC(CCc1ccc(O)cc1)NCCc1ccc(O)c(O)c1` (stereo not drawn), the Potency result in [1], in assay [2], in [3], in assay [4], in [5] and in [6] was “inactive” in each case. Also, the Potency entry in assay [7], in assay [8], in [9], in assay [10], in [11] and in assay [12] was “inactive” throughout. Besides, the Potency result in assay [13], in assay [15], in [16], in [17] and in assay [19] was “inactive” throughout.
Turning to `C[C@H](CS)C(=O)N1CCC[C@H]1C(=O)O`, the Potency result in assay [1], in assay [2], in assay [3], in assay [4], in [5] and in assay [6] was “inactive” throughout. Besides, the Potency entry in [7], in [8], in assay [9], in assay [10], in assay [11] and in assay [12] was “inactive” throughout. Moreover, the Potency result in assay [13], in assay [14], in assay [20], in assay [16], in [17] and in [19] was “inactive” each time. In addition, the Potency result in [18] is “inactive”.

(Values after PubChem BioAssay (Tox21).)
